# ChEMBL document CHEMBL1961873, “Compounds: GSK PKIS; Assays: Nanosyn kinase panel” (2012)
# What was measured:
# [1] = target: 5'-AMP-activated protein kinase catalytic subunit alpha-2 (Homo sapiens) (UniProt P54646); details: at 1 µM
# [2] = target: T1, NUAK family SNF1-like kinase 1 (Homo sapiens) (UniProt O60285); details: at 0.1 µM
# T1 sequence (whole entry): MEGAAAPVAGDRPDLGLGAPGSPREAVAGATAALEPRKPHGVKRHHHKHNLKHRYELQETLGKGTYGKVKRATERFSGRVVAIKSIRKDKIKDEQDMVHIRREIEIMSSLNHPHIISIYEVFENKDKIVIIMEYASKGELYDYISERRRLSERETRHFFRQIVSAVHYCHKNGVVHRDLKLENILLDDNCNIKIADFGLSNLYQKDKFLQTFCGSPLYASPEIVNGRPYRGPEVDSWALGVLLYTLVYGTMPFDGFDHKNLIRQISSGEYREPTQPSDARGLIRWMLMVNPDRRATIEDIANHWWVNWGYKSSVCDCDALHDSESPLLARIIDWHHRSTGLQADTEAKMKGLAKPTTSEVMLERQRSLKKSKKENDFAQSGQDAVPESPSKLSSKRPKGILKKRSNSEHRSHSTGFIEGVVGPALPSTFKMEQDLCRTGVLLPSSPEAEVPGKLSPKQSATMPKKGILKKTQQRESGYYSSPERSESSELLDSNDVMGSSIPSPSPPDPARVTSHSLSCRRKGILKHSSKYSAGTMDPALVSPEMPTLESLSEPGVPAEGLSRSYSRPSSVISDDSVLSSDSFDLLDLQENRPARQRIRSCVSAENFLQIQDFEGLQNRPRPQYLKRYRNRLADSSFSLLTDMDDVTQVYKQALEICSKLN
# [3] = target: T1, NUAK family SNF1-like kinase 1 (Homo sapiens); details: at 1 µM
# [4] = target: T2, Serine/threonine-protein kinase BRSK1 (Homo sapiens) (UniProt Q8TDC3); details: at 0.1 µM
# T2 sequence (whole entry): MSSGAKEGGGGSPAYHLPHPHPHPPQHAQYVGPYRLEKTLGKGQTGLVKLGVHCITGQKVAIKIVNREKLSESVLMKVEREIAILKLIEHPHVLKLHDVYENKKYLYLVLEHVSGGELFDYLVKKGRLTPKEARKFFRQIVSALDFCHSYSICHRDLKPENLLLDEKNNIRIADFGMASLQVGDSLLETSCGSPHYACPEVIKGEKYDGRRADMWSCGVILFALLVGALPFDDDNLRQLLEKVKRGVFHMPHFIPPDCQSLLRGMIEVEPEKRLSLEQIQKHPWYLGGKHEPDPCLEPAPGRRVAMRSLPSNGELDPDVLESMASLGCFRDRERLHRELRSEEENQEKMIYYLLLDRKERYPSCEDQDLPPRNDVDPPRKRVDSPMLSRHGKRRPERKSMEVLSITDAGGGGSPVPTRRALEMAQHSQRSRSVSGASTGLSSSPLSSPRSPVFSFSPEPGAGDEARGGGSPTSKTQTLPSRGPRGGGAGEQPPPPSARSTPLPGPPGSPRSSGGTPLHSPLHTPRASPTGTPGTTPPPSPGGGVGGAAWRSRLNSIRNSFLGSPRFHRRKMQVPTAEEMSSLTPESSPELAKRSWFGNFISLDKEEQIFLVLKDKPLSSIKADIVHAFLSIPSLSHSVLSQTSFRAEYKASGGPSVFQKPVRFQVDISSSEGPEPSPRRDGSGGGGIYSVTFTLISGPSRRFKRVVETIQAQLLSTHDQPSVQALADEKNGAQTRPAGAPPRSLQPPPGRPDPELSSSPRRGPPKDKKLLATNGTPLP
# [5] = target: T2, Serine/threonine-protein kinase BRSK1 (Homo sapiens); details: at 1 µM
# [6] = target: T3, Serine/threonine-protein kinase BRSK2 (Homo sapiens) (UniProt Q8IWQ3); details: at 0.1 µM
# T3 sequence (whole entry): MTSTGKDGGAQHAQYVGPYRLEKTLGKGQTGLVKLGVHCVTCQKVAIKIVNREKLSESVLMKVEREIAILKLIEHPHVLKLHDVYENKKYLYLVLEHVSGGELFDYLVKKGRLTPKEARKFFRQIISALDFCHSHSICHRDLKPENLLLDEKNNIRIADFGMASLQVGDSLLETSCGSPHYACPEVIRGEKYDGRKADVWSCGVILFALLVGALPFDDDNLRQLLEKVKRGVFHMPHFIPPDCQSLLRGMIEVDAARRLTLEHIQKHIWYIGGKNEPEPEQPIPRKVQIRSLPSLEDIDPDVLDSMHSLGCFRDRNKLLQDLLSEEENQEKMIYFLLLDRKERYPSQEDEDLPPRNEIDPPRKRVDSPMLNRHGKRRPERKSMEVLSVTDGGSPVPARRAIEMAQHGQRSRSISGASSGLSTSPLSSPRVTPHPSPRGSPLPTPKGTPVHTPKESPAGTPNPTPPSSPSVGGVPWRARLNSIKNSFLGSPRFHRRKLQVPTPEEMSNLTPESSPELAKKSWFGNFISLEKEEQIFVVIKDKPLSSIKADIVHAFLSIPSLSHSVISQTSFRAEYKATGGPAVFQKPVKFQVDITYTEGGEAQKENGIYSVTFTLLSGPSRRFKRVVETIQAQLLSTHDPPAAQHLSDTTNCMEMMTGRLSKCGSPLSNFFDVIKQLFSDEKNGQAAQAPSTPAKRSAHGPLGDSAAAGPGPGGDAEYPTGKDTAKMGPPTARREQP
# [7] = target: T3, Serine/threonine-protein kinase BRSK2 (Homo sapiens); details: at 1 µM
# [8] = target: Calcium/calmodulin-dependent protein kinase type 1D (Homo sapiens) (UniProt Q8IU85); details: at 0.1 µM
# [9] = target: Calcium/calmodulin-dependent protein kinase type 1D (Homo sapiens) (UniProt Q8IU85); details: at 1 µM
# [10] = target: Calcium/calmodulin-dependent protein kinase type II subunit alpha (Homo sapiens) (UniProt Q9UQM7); details: at 0.1 µM
# [11] = target: Calcium/calmodulin-dependent protein kinase type II subunit alpha (Homo sapiens) (UniProt Q9UQM7); details: at 1 µM
# [12] = target: Calcium/calmodulin-dependent protein kinase type II subunit delta (Homo sapiens) (UniProt Q13557); details: at 0.1 µM
# [13] = target: Calcium/calmodulin-dependent protein kinase type II subunit delta (Homo sapiens) (UniProt Q13557); details: at 1 µM
# [14] = target: T4, Calcium/calmodulin-dependent protein kinase type IV (Homo sapiens) (UniProt Q16566); details: at 0.1 µM
# T4 sequence (whole entry): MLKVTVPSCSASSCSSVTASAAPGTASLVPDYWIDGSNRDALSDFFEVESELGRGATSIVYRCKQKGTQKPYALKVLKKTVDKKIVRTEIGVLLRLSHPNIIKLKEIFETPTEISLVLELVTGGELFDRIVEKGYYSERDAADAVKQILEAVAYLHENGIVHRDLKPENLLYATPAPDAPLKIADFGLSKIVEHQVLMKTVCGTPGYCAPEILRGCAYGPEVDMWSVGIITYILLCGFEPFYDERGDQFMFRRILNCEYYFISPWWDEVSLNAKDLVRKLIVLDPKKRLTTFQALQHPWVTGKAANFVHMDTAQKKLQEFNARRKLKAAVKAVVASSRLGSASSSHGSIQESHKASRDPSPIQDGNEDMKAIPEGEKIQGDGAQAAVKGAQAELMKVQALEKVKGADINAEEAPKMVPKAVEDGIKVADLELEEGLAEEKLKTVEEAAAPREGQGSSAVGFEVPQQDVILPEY
# [15] = target: T4, Calcium/calmodulin-dependent protein kinase type IV (Homo sapiens); details: at 1 µM
# [16] = target: T5, Serine/threonine-protein kinase Chk1 (Homo sapiens) (UniProt O14757); details: at 0.1 µM
# T5 sequence (whole entry): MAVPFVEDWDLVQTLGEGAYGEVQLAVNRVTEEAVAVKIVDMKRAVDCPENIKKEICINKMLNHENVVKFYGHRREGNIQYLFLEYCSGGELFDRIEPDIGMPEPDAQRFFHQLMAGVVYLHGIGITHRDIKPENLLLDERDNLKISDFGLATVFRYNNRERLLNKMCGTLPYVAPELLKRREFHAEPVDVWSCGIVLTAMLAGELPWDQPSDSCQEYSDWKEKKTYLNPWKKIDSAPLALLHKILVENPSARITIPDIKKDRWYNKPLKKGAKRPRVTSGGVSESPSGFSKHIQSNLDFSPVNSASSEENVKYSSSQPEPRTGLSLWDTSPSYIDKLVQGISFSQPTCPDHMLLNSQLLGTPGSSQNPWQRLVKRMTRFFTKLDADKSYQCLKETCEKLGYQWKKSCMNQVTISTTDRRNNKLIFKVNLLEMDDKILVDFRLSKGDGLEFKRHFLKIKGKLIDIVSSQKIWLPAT
# [17] = target: T5, Serine/threonine-protein kinase Chk1 (Homo sapiens); details: at 1 µM
# [18] = target: Serine/threonine-protein kinase Chk2 (Homo sapiens) (UniProt O96017); details: at 0.1 µM
# [19] = target: Serine/threonine-protein kinase Chk2 (Homo sapiens) (UniProt O96017); details: at 1 µM
# [20] = target: Death-associated protein kinase 1 (Homo sapiens) (UniProt P53355); details: at 0.1 µM;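 note: reported figure is the mean inhibition of DAPK1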
# Chain of Death-associated protein kinase 1 (Homo sapiens) (P53355 whole entry, looked up): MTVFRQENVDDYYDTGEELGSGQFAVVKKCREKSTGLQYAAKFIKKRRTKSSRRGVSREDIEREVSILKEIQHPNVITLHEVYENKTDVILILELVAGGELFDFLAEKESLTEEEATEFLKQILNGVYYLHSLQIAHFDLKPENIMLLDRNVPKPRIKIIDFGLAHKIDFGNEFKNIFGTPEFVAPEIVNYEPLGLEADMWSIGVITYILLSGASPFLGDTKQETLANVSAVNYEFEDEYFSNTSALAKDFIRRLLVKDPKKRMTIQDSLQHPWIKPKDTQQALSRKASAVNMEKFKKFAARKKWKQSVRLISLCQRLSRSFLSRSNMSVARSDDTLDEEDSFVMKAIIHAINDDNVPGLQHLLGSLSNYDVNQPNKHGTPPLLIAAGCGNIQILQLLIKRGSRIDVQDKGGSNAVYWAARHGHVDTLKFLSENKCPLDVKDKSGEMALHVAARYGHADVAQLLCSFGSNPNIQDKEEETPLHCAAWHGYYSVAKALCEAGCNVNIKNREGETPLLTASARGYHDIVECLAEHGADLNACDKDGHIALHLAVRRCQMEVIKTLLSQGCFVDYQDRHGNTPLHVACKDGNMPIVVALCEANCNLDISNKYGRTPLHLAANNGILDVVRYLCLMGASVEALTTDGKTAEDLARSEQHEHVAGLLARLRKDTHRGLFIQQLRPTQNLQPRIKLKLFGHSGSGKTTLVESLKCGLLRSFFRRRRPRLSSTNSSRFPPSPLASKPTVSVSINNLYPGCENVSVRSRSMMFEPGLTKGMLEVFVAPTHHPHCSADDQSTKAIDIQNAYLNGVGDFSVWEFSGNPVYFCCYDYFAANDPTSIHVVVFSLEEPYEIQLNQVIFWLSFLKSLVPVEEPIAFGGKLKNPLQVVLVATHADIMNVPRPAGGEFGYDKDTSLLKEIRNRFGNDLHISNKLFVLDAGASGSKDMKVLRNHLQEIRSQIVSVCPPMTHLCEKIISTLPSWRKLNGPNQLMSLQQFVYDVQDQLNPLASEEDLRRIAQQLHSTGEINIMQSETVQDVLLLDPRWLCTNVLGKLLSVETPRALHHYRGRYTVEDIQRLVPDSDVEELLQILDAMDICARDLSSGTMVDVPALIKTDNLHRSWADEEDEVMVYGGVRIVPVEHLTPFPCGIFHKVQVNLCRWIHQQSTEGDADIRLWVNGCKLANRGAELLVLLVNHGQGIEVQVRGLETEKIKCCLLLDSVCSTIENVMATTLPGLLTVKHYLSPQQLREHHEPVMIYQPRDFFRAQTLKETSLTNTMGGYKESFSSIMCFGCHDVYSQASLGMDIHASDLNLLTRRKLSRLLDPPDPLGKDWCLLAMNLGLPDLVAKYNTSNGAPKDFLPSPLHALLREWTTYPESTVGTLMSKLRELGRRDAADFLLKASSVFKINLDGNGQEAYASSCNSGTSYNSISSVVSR
# Chain of Calcium/calmodulin-dependent protein kinase type 1D (Homo sapiens) (Q8IU85 whole entry, looked up): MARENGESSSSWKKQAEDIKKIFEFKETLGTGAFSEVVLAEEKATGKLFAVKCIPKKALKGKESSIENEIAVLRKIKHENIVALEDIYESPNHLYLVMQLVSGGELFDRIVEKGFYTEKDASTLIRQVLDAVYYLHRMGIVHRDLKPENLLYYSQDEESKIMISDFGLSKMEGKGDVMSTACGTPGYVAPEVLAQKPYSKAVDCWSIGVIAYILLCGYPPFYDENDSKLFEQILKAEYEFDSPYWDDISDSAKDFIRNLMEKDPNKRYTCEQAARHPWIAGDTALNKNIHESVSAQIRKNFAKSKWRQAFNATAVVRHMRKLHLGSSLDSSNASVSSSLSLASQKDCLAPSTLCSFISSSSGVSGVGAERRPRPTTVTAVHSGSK
# Chain of Calcium/calmodulin-dependent protein kinase type II subunit alpha (Homo sapiens) (Q9UQM7 whole entry): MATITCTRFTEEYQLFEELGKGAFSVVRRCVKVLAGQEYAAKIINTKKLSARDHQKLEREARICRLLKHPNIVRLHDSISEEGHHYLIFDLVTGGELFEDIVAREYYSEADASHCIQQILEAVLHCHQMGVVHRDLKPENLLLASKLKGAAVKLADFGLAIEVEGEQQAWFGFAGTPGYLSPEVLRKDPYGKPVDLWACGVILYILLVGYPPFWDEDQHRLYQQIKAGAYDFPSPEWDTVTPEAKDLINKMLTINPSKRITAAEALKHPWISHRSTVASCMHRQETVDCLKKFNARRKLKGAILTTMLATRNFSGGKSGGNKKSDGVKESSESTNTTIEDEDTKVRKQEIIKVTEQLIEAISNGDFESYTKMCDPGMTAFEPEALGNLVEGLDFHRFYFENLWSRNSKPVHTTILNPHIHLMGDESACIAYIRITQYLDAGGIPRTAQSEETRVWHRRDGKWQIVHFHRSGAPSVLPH
# Chain of Calcium/calmodulin-dependent protein kinase type II subunit delta (Homo sapiens) (Q13557 whole entry): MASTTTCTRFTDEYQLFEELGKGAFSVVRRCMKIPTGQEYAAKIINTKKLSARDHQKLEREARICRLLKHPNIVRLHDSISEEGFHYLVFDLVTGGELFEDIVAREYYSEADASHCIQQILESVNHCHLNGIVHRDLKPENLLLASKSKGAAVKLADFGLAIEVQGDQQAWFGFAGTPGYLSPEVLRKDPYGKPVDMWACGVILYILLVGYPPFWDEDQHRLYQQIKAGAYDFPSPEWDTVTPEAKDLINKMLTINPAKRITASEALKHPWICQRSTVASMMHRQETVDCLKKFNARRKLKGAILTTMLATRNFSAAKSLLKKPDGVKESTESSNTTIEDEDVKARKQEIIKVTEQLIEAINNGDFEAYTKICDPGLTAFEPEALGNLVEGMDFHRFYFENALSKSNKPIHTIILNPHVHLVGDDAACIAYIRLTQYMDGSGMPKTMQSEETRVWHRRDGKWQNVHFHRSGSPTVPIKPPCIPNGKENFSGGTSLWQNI
# Chain of Serine/threonine-protein kinase Chk2 (Homo sapiens) (O96017 whole entry): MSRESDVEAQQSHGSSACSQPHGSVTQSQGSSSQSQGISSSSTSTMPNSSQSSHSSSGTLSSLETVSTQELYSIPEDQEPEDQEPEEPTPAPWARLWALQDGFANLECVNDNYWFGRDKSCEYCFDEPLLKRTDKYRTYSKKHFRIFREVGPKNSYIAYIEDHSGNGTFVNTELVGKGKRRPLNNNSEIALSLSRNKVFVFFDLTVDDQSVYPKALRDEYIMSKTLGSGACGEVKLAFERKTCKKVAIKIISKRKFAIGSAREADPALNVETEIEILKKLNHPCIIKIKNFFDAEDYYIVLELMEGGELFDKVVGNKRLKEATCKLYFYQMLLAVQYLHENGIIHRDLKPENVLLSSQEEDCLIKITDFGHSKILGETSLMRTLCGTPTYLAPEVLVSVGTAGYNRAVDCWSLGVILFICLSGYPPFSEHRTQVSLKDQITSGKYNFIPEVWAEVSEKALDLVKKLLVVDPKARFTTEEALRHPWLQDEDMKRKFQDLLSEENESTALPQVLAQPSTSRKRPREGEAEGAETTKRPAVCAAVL
# Chain of 5'-AMP-activated protein kinase catalytic subunit alpha-2 (Homo sapiens) (P54646 whole entry, looked up): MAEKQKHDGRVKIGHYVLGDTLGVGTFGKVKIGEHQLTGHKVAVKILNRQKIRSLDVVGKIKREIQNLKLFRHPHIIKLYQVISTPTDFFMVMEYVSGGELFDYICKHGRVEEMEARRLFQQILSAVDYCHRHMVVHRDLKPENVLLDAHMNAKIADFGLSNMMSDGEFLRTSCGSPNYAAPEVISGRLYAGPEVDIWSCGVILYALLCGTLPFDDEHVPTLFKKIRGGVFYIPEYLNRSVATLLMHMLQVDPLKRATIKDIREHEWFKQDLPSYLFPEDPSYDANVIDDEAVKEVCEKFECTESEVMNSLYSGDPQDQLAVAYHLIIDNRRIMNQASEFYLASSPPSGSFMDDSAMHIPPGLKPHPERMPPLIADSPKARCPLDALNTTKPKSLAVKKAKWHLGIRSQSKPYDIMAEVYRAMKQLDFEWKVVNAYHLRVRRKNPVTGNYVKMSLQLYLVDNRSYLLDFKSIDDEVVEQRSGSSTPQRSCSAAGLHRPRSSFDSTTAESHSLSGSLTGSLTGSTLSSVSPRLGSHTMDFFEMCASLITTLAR
Structure (SMILES),inhibition [1],inhibition [2],inhibition [3],inhibition [4],inhibition [5],inhibition [6],inhibition [7],inhibition [8],inhibition [9],inhibition [10],inhibition [11],inhibition [12],inhibition [13],inhibition [14],inhibition [15],inhibition [16],inhibition [17],inhibition [18],inhibition [19],inhibition [20]
CCNC(=O)O[C@H]1CN[C@H](C#Cc2cc3ncnc(Nc4ccc(OCc5cccc(F)c5)c(Cl)c4)c3s2)C1,4.45%,1.68%,6.34%,0.67%,2.32%,2.25%,1.26%,1.21%,2.24%,3.45%,3.02%,3.6%,4.34%,2.5%,2.5%,3.99%,2.84%,2.23%,2.55%,3.17%
Cc1ccc(O)cc1Nc1ccnc2cc(-c3ccccn3)ccc12,6.05%,4.17%,7.44%,3.63%,5.99%,3.25%,3.89%,1.22%,1.32%,6.72%,5.11%,4.51%,6.51%,-0.2%,0.26%,4.18%,4.5%,3.95%,5.81%,3.99%
CNC(=O)c1cccc(C#Cc2cncnc2Nc2ccc(OCc3cccc(F)c3)c(Cl)c2)c1,1.89%,0.54%,8.68%,-0.7%,2.56%,1.59%,4.03%,-1.04%,-0.89%,1.34%,1.97%,0.91%,1.19%,-0.97%,-3.36%,-1.85%,-0.79%,0.62%,2.35%,-1.4%
CC(=O)NCc1cccc(C#Cc2cncnc2Nc2ccc(OCc3cccc(F)c3)c(Cl)c2)c1,3.37%,3.47%,1.8%,1.85%,3.55%,1.29%,5.12%,0.67%,2.08%,24.7%,-0.5%,0.37%,1.1%,1.04%,2.01%,-3.2%,-4.26%,-4.58%,-3.41%,-6.93%
Nc1nc(-c2cccc(Cl)c2)c(-c2ccc3ncccc3n2)s1,3.28%,-2.86%,5.81%,0.2%,1.68%,1.95%,4.51%,-0.44%,0.6%,3.5%,2.48%,2.83%,3.46%,-2.8%,-4.36%,9.85%,12.6%,10.1%,12.7%,12%
COc1cccc(-c2c[nH]c3c(N/N=C/c4ccncc4)ncnc23)c1,7.68%,4.85%,38.5%,3.83%,21.4%,4.82%,29.8%,2.11%,4.07%,3.48%,6.66%,3.84%,15.2%,1.55%,4.18%,7.71%,11.3%,5.73%,6.91%,9.18%
Fc1cccc(COc2ccc(Nc3ncnc4sc(-c5ccco5)cc34)cc2Cl)c1,5.24%,1.97%,6.27%,0.38%,7.21%,4.09%,7.5%,-0.77%,-1.08%,1.16%,-2.48%,3.02%,1.67%,-1.87%,-2.46%,10.1%,12.5%,7.63%,8.84%,13.2%
Fc1ccc(-c2nn3ncccc3c2-c2ccnc(Nc3ccc4c(c3)OCCO4)n2)cc1,4.39%,-3.69%,-0.79%,0.48%,-0.53%,0.21%,-0.44%,-0.07%,8.91%,3.81%,4.05%,3.8%,5.51%,0.98%,1.52%,1.26%,-1.02%,3.9%,5.77%,0.23%
O=S(=O)(CCNCc1ccc(-c2ccc3ncnc(Nc4ccc(OCc5cccc(F)c5)c(Cl)c4)c3c2)o1)c1ccccc1,4.37%,0.36%,2.65%,-0.02%,4.07%,3.29%,3.94%,1.31%,1.55%,4.23%,2.35%,3.72%,4.42%,-0.6%,0.28%,7.26%,10.1%,2.55%,3.38%,8.91%
c1ccc(-c2nc3n(c2-c2ccc4c(c2)OCO4)CCC3)nc1,3.64%,4.41%,-1.66%,1.42%,2.54%,1.52%,4.23%,0.16%,0.16%,-0.46%,0.36%,1.63%,0.93%,0.61%,-0.72%,3.23%,3.51%,-0.09%,0.94%,1.93%
COc1cc(N2CCN(C(C)C)CC2)ccc1Nc1nc(Nc2ccc(F)cc2C(N)=O)c2cc[nH]c2n1,13.2%,66.6%,85%,2.21%,-0.11%,0.22%,1.71%,10.9%,52.8%,9.8%,53.3%,29%,75.1%,4.5%,29.3%,3.09%,27.8%,49.6%,79.1%,5.07%
CN(C)CCOc1ccc(-c2nc(-c3ccncc3)c(-c3ccc4c(c3)CC/C4=N\O)[nH]2)cc1,2.75%,1.23%,8.79%,-0.13%,1.11%,0.6%,3.51%,0.25%,1.72%,2.79%,2.29%,1.28%,1.23%,0.04%,-0.88%,2.48%,5.39%,1.94%,4.06%,3.99%
CCn1c(-c2nonc2N)nc2ccccc21,4.49%,1.56%,10.1%,2.54%,8.27%,1.85%,9.49%,1.89%,2.35%,4.29%,5.38%,4.24%,4.89%,-0.37%,1.93%,6.35%,4.95%,0.53%,1.9%,4.46%
